Source: PubChem BioAssay AID1159580 (chemical genetic matrix, 2015)
Where “and” joins values, the source holds several entries; their conditions need not be identical. Equal values may be shown once. About 2,000 (36%) of roughly 5,500 compounds were called active. Not shown: some 18% with an inconclusive outcome. No stated cut-off is given here; in the data, active means normalized growth mostly below about 0.91 (no sharp cut-off); inconclusive means no clear call, values can overlap the other calls; inactive means mostly above about 0.92. The list shows a part of the results.

Experiment: chemical genetic growth profiling, strain panel (AID 1159580);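 further: tested at 20 µM; growth read once vehicle control cultures reached saturation at 30 °C; 1 = growth at the plate median or of vehicle wells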
Conditions: growth OD
[1] = S. cerevisiae deletion strains, locus YAL013W, strain DEP1, stronger effect = lower value
[2] = S. cerevisiae deletion strains, locus YBR229C, strain ROT2, stronger effect = lower value
[3] = S. cerevisiae deletion strains, locus YDL101C, strain DUN1, stronger effect = lower value
[4] = S. cerevisiae deletion strains, locus YDR150W, strain NUM1, stronger effect = lower value
[5] = S. cerevisiae deletion strains, locus YEL061C, strain CIN8, stronger effect = lower value
[6] = S. cerevisiae deletion strains, locus YGR078C, strain PAC10, stronger effect = lower value
[7] = S. cerevisiae deletion strains, locus YGR229C, strain SMI1, stronger effect = lower value
[8] = S. cerevisiae deletion strains, locus YHR030C, strain SLT2, stronger effect = lower value
[9] = S. cerevisiae deletion strains, locus YHR087W, strain rtc3, stronger effect = lower value
[10] = S. cerevisiae deletion strains, locus YJL187C, strain SWE1, stronger effect = lower value
[11] = S. cerevisiae deletion strains, locus YJR043C, strain POL32, stronger effect = lower value
[12] = S. cerevisiae deletion strains, locus YJR075W, strain HOC1, stronger effect = lower value
[13] = S. cerevisiae deletion strains, locus YLR039C, strain RIC1, stronger effect = lower value
[14] = S. cerevisiae deletion strains, locus YLR058C, strain SHM2 (second series), stronger effect = lower value
[15] = S. cerevisiae deletion strains, locus YLR085C, strain ARP6, stronger effect = lower value
[16] = S. cerevisiae deletion strains, locus YLR262C, strain YPT6, stronger effect = lower value
[17] = S. cerevisiae deletion strains, locus YML094W, strain GIM5, stronger effect = lower value
[18] = S. cerevisiae deletion strains, locus YMR219W, strain ESC1, stronger effect = lower value
[19] = S. cerevisiae deletion strains, locus YMR263W, strain SAP30, stronger effect = lower value
[20] = S. cerevisiae deletion strains, locus YNL153C, strain GIM3, stronger effect = lower value
[21] = S. cerevisiae deletion strains, locus YNL298W, strain CLA4 (second series), stronger effect = lower value
[22] = S. cerevisiae deletion strains, locus YNL322C, strain KRE1, stronger effect = lower value
[23] = S. cerevisiae deletion strains, locus YNR030W, strain Alg12, stronger effect = lower value
[24] = S. cerevisiae deletion strains, locus YPL055C, strain LGE1, stronger effect = lower value
[25] = S. cerevisiae deletion strains, locus YPL241C, strain CIN2, stronger effect = lower value
[26] = S. cerevisiae deletion strains, locus YPR135W, strain CTF4, stronger effect = lower value
[27] = S. cerevisiae strains, strain wild type, stronger effect = lower value

Measured: normalized growth

CC(NC(=S)Nc1ccc(Oc2ccc(Cl)cc2)cc1)c1ccccc1 (stereo not drawn)
active: [13] 0.78
0.924 (inactive) and 0.84 (active): [8]
inactive: [1] 0.973 | S. cerevisiae deletion strains, locus YAR019C, strain CDC15, stronger effect = lower value 0.952 | S. cerevisiae deletion strains, locus YBL105C, strain PKC1, stronger effect = lower value 0.965 | S. cerevisiae deletion strains, locus YBR135W, strain CKS1, stronger effect = lower value 0.956 | S. cerevisiae deletion strains, locus YBR136W, strain MEC1, stronger effect = lower value 0.968 | S. cerevisiae deletion strains, locus YBR160W, strain CDC28, stronger effect = lower value 0.976 | [2] 0.983 | S. cerevisiae deletion strains, locus YCL061C, strain MRC1, stronger effect = lower value 0.983 | S. cerevisiae deletion strains, locus YDL017W, strain CDC7, stronger effect = lower value 0.979 | S. cerevisiae deletion strains, locus YDL028C, strain MPS1, stronger effect = lower value 0.971 | [3] 0.978 and 0.974 | S. cerevisiae deletion strains, locus YDL108W, strain KIN28, stronger effect = lower value 0.965 | S. cerevisiae deletion strains, locus YDL132W, strain cdc53, stronger effect = lower value 0.964 | S. cerevisiae deletion strains, locus YDL214C, strain PRR2, stronger effect = lower value 0.94 | S. cerevisiae deletion strains, locus YDR052C, strain DBF4, stronger effect = lower value 0.955 | S. cerevisiae deletion strains, locus YDR054C, strain cdc34, stronger effect = lower value 0.965 | [4] 0.97 | S. cerevisiae deletion strains, locus YDR226W, strain ADK1, stronger effect = lower value 0.953 | S. cerevisiae deletion strains, locus YDR477W, strain SNF1, stronger effect = lower value 0.937 | [5] 0.961 | S. cerevisiae deletion strains, locus YER123W, strain YCK3, stronger effect = lower value 0.909 | S. cerevisiae deletion strains, locus YER133W, strain GLC7, stronger effect = lower value 0.941 | S. cerevisiae deletion strains, locus YFL009W, strain cdc4, stronger effect = lower value 0.958 | S. cerevisiae deletion strains, locus YFL029C, strain CAK1, stronger effect = lower value 0.941 | S. cerevisiae deletion strains, locus YFR003C, strain YPI1, stronger effect = lower value 0.961 | S. cerevisiae deletion strains, locus YFR019W, strain FAB1, stronger effect = lower value 0.96 | S. cerevisiae deletion strains, locus YFR028C, strain CDC14, stronger effect = lower value 0.946 | S. cerevisiae deletion strains, locus YGR040W, strain KSS1, stronger effect = lower value 0.922 | S. cerevisiae deletion strains, locus YGR052W, strain FMP48, stronger effect = lower value 1.08 | [6] 0.995 | S. cerevisiae deletion strains, locus YGR092W, strain DBF2, stronger effect = lower value 0.947 | [7] 0.975 | S. cerevisiae deletion strains, locus YHR079C, strain IRE1, stronger effect = lower value 0.97 | S. cerevisiae deletion strains, locus YHR082C, strain KSP1, stronger effect = lower value 1.02 | [9] 0.988 | S. cerevisiae deletion strains, locus YHR205W, strain SCH9, stronger effect = lower value 0.954 | S. cerevisiae deletion strains, locus YIL147C, strain SLN1, stronger effect = lower value 0.96 | S. cerevisiae deletion strains, locus YJL095W, strain BCK1, stronger effect = lower value 0.932 | S. cerevisiae deletion strains, locus YJL128C, strain PBS2, stronger effect = lower value 0.918 | S. cerevisiae deletion strains, locus YJL157C, strain FAR1, stronger effect = lower value 0.927 | [10] 0.987 | S. cerevisiae deletion strains, locus YJR016C, strain ILV3, stronger effect = lower value 0.961 | [11] 0.998 | S. cerevisiae deletion strains, locus YJR066W, strain TOR1 (second series), stronger effect = lower value 0.933 | S. cerevisiae deletion strains, locus YJR066W, strain TOR1, stronger effect = lower value 0.981 | [12] 1.01 | S. cerevisiae deletion strains, locus YKL048C, strain ELM1, stronger effect = lower value 0.965 | S. cerevisiae deletion strains, locus YKL067W, strain YNK1, stronger effect = lower value 0.916 | S. cerevisiae deletion strains, locus YKL101W, strain HSL1, stronger effect = lower value 0.949 | S. cerevisiae deletion strains, locus YKL193C, strain SDS22, stronger effect = lower value 0.958 | S. cerevisiae deletion strains, locus YKL203C, strain TOR2, stronger effect = lower value 1.01 | [14] 0.988 | [15] 0.875 | S. cerevisiae deletion strains, locus YLR113W, strain HOG1, stronger effect = lower value 0.923 | S. cerevisiae deletion strains, locus YLR133W, strain CKI1, stronger effect = lower value 0.932 | [16] 0.871 | S. cerevisiae deletion strains, locus YLR403W, strain SFP1, stronger effect = lower value 0.962 | S. cerevisiae deletion strains, locus YML070W, strain DAK1, stronger effect = lower value 0.924 | [17] 0.905 | S. cerevisiae deletion strains, locus YMR001C, strain CDC5, stronger effect = lower value 0.968 | S. cerevisiae deletion strains, locus YMR205C, strain PFK2 (second series), stronger effect = lower value 0.951 | [18] 0.99 | [19] 0.971 | S. cerevisiae deletion strains, locus YMR277W, strain FCP1, stronger effect = lower value 0.96 | S. cerevisiae deletion strains, locus YNL006W, strain LST8, stronger effect = lower value 0.965 | S. cerevisiae deletion strains, locus YNL020C, strain ARK1, stronger effect = lower value 0.911 | S. cerevisiae deletion strains, locus YNL128W, strain TEP1, stronger effect = lower value 0.964 | [20] 0.985 | S. cerevisiae deletion strains, locus YNL161W, strain CBK1, stronger effect = lower value 0.973 | S. cerevisiae deletion strains, locus YNL183C, strain NPR1, stronger effect = lower value 0.955 | S. cerevisiae deletion strains, locus YNL207W, strain RIO2, stronger effect = lower value 0.959 | S. cerevisiae deletion strains, locus YNL222W, strain SSU72, stronger effect = lower value 0.965 | [21] 0.918 | S. cerevisiae deletion strains, locus YNL307C, strain MCK1 (second series), stronger effect = lower value 0.906 | [22] 1 | [23] 0.944 | S. cerevisiae deletion strains, locus YOL078W, strain AVO1, stronger effect = lower value 0.954 | S. cerevisiae deletion strains, locus YOL136C, strain PFK27, stronger effect = lower value 0.929 | S. cerevisiae deletion strains, locus YOR061W, strain CKA2, stronger effect = lower value 0.941 | S. cerevisiae deletion strains, locus YOR119C, strain RIO1, stronger effect = lower value 1.04 | S. cerevisiae deletion strains, locus YOR231W, strain MKK1, stronger effect = lower value 1.01 | S. cerevisiae deletion strains, locus YOR329C, strain SCD5, stronger effect = lower value 0.976 | S. cerevisiae deletion strains, locus YPL031C, strain PHO85, stronger effect = lower value 0.93 | [24] 0.905 | S. cerevisiae deletion strains, locus YPL153C, strain RAD53, stronger effect = lower value 0.937 | S. cerevisiae deletion strains, locus YPL204W, strain HRR25, stronger effect = lower value 0.899 | S. cerevisiae deletion strains, locus YPL209C, strain IPL1, stronger effect = lower value 0.967 | [25] 0.93 | S. cerevisiae deletion strains, locus YPL256C, strain CLN2, stronger effect = lower value 0.915 | S. cerevisiae deletion strains, locus YPR025C, strain CCL1, stronger effect = lower value 0.961 | S. cerevisiae deletion strains, locus YPR106W, strain ISR1, stronger effect = lower value 0.949 | S. cerevisiae deletion strains, locus YPR111W, strain DBF20, stronger effect = lower value 1.01 | [26] 0.97 | S. cerevisiae deletion strains, strain NNK1, stronger effect = lower value 0.964 | S. cerevisiae deletion strains, strain TSCII, stronger effect = lower value 0.954

CCC(=O)Oc1ccc(NC(=S)NCCCO)cc1
inactive: [1] 1 | [2] 1 | [3] 0.998 | S. cerevisiae deletion strains, locus YDL134C, strain PPH21, stronger effect = lower value 0.992 | [4] 1 | [5] 1.01 | [6] 1 | [7] 1 | [8] 1.05 | [9] 0.999 | [10] 1 | [11] 1 | [12] 1.01 | [13] 0.996 | [14] 1 | [15] 1.04 | [16] 1 | [17] 1.04 | [18] 1 | [19] 1.01 | S. cerevisiae deletion strains, locus YMR307W, strain GAS1, stronger effect = lower value 1.04 | [20] 1.01 | [21] 1.01 | [22] 1.01 | [23] 1.02 | S. cerevisiae deletion strains, locus YOL006C, strain TOP1, stronger effect = lower value 1.01 | [24] 1.01 | [25] 1.04 | [26] 1.22 | [27] 0.993

COc1cccc(NC(=S)NCc2ccco2)c1
inactive: [1] 0.979 | [2] 0.99 | [3] 1.03 | [4] 1.04 | [5] 0.979 | [6] 1.01 | [8] 0.88 | [9] 0.977 | [10] 0.984 | [11] 1.01 | [12] 1 | [13] 0.976 | [14] 0.984 | [15] 0.884 | [16] 0.97 | [17] 0.963 | [18] 0.992 | [19] 1.04 | [20] 1 | [21] 1.01 | [22] 0.994 | [23] 0.986 | [24] 0.976 | [25] 0.97 | [26] 0.956 | [27] 0.996
